Source: PubChem BioAssay (SRMLSC)
NADH enzymes – inhibitors of PK/LDH coupling enzymes, profiling panel, artefact control, biochemical, MLSMR library. coupled PK/LDH NADH assays, four targets. IC50, µM (highest dose often 10 µM), without a hit: at the top dose inhibition. 65,000 compounds, 0.02% hits;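 active = single-dose screening hits from any of four coupled enzyme assays that gave an IC50 when retested across doses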;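 note: the DPM-DC format reads NADH fluorescence rather than 340 nm absorbance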
MK inhibit – S. pneumoniae MK inhibitors, primary screen, biochemical, PK/LDH-coupled NADH absorbance; mevalonate kinase [Streptococcus pneumoniae D39]; purified MK, PK/LDH-coupled NADH absorbance 340 nm; inhibition, % at 10 µM; 65,000 compounds, 0.48% hits; AID 555, 2006;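 active = ranked among the strongest by inhibition in the single 10 µM screen, a fixed top-ranked set picked for dose follow-up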
Fluor 339 460 – intrinsic fluorescence of library compounds, ex339/em460 – biochemical, MLSMR library, data from DPM-DC assay, artefact control, profiling panel | fluorescence fold increase at 10 µM | compound autofluorescence, ex339/em460 nm, NADH buffer; active compounds read high; 1 = no-compound wells, NADH background | 65,000 compounds, 5.5% hits | AID 709, 2007;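 active = at 10 µM, mean starting fluorescence two-fold or more over control wells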;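 note: signal is the first read of a kinetic run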
Spn DPM-DC inh – S. pneumoniae DPM-DC inhibitors, primary screen, biochemical, PK/LDH-coupled NADH fluorescence. diphosphomevalonate decarboxylase (Streptococcus pneumoniae D39). purified DPM-DC. calls only at 10 µM. 65,000 compounds, 0.49% hits;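 active = the 320 compounds with the highest percent inhibition in the single-dose primary screen, excluding strongly autofluorescent ones, cut at about 32% in these data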;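 note: kinetic rate of NADH fluorescence loss reporting ADP formed by the decarboxylase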
PMK inhibit – S. pneumoniae PMK inhibitors, primary screen, biochemical, mevalonate pathway, pilot trial included | inhibition, % at 10 µM | purified PMK, PK/LDH-coupled NADH absorbance 340 nm | AID 539, 2006 | phosphomevalonate kinase (Streptococcus pneumoniae D39) | 65,000 compounds, 0.49% hits;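 active = top-ranked compounds by inhibition in the single 10 µM screen, taking a fixed number of the strongest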;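 note: 0% = full reaction with DMSO carrier and 100% = background rate without enzyme reaction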
Abs 340nm – compound light absorbance at 340 nm, profiling panel, artefact control, biochemical, MLSMR library, data from PS, PMK, MK assays; compound absorbance at 340 nm, fold over control; fold change at 10 µM; 65,000 tested, under 10 active;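 active = at 10 µM dose, initial 340 nm absorbance at least 2 fold that of control wells; inactive = change under 2 fold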;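 note: initial absorbance extrapolated from kinetic A340 decline of NADH oxidation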
The depositor's hits bear a star; i = inactive; nt = not tested or not shown; + = active, no number. Hits are enriched below; roughly 6.5% of the tested compounds scored in any of these assays.

SMILES	NADH enzymes	MK inhibit	Fluor 339 460	Spn DPM-DC inh	PMK inhibit	Abs 340nm
CC(C)(C)C1=Nn2c(nnc2-c2ccccn2)SC1	5.0%	6.0	1.09	i	8.0	1.02
CC1(C)Cc2c(c(N3CCOCC3)nc3sc(C(=O)N4CCCCC4)c(N)c23)CO1	4.0%	4.0	2.13*	nt	3.0	1.07
COc1cc2c(cc1OC)C(=NCCC(=O)O)NC(C)(C)C2	7.0%	0.0	1.34	i	22.0	1
CCc1cc(C(=O)COc2ccccc2F)c(O)cc1O	4.0%	6.0	0.87	i	2.0	1.1
COc1ccc(C(=O)Nc2nccs2)cc1OC	4.0%	3.0	1.15	i	10.0	1.06
CCCCn1c2nc3ccccc3nc2c2c(=O)n(C(C)CC)cnc21 (stereo not given)	10.0%	1.0	2.1*	nt	18.0	1.07
C=C(C)COc1ccc2c(C)c(CC(=O)OC)c(=O)oc2c1C	1.0%	2.0	3.84*	nt	0.0	1.09
COc1ccccc1NC(=O)NCCCN1CCN(c2cccc(Cl)c2)CC1	2.0%	6.0	1.06	i	3.0	1.01
O=C(COC(=O)c1cc(S(=O)(=O)N2CCOCC2)ccc1Cl)Nc1ccc2c(c1)OCO2	6.0%	5.0	1.02	i	12.0	0.97
CCC1(C)Cc2c(c(=O)n(-c3ccccc3)c3ncnc(N)c23)CO1 (stereo not given)	7.0%	6.0	1.98	i	9.0	1.05
CCOCCCn1c(=NC(=O)c2cccnc2)c(C(=O)OCC)cc2c(=O)n3ccccc3nc21	9.0%	8.0	3.63*	nt	10.0	1.08
C#Cc1ccc(C(=O)Nc2cc(C(N)=O)ccc2N2CCOCC2)cc1	3.0%	5.0	1.11	i	4.0	1.05
COc1ccc(OC)c(N=c2oc3cc(O)ccc3cc2C(N)=O)c1	7.0%	9.0	3.26*	nt	4.0	1.05
CCN(CC)C(=O)c1cc(-c2ccccc2OC)on1	6.0%	4.0	1.14	i	13.0	0.99
COc1cccc(N(C(=O)CNC(=O)c2ccco2)C(C(=O)NC2CCCCC2)c2ccncc2)c1 (stereo not given)	4.0%	9.0	1.14	i	4.0	1.01
N=c1n(CCN2CCOCC2)c2ccccc2n1CC(=O)c1ccc(Cl)c(Cl)c1	9.0%	2.0	1.06	i	26.0*	0.98
CCOC(=O)c1c(Nc2nc(C)c(C(=O)NC)s2)sc(C)c1C	30.0%	33.0	1.08	+	16.0	1.15
COCCn1c(-c2ccc(-c3ccccc3Cl)o2)nc2c1c(=O)[nH]c(=O)n2CC(C)C	13.0%	12.0	2.1*	nt	13.0	1.13
COc1cc(C2Nc3cccc4cccc(c34)N2)ccc1OC(C)=O	7.0%	8.0	1.46	i	12.0	1.07
CC(C)CNC(=O)c1c(N)n(/N=C/c2ccccn2)c2nc3ccccc3nc12	4.0%	7.0	1.08	i	2.0	1.03
CCN(Cc1cc2cc(OC)ccc2[nH]c1=O)C(=O)c1ccncc1	5.0%	3.0	1.84	i	9.0	1.02
Cc1cccc(C2CC(c3ccc(Br)cc3)Nc3nc(N)nn32)c1 (stereo not given)	2.0%	12.0	1.05	i	1.0	0.99
O=c1c2cnn(-c3ccc(F)cc3)c2ncn1Cc1ccccn1	1.0%	2.0	1.12	i	2.0	1.01
COc1cc2c(cc1OC)CN(Cc1cc(=O)n3cc(C)ccc3n1)CC2	10.0%	5.0	2.29*	i	6.0	1.1
N#Cc1nc(-c2ccccc2Cl)oc1N1CCOCC1	0.0%	0.0	2.05*	nt	0.0	1.02
SMILES	NADH enzymes	MK inhibit	Fluor 339 460	Spn DPM-DC inh	PMK inhibit	Abs 340nm
Cn1c(C(=O)NCCCN2CCCC2=O)cc2c(=O)n3ccccc3nc21	11.0%	9.0	4.91*	nt	12.0	1.08
Cc1nonc1NC(=O)CSc1ccc(-c2ccccc2)nn1	10.0%	1.0	0.99	i	27.0*	0.96
COCC(C)n1c(SCC(=O)NC(=O)Nc2ccc3c(c2)OCCO3)nc2ccccc2c1=O (stereo not given)	4.0%	8.0	1.14	i	5.0	1
CC(C)CC(=O)Nc1ccc2oc(-c3cccnc3)nc2c1	4.0%	8.0	2.22*	nt	0.0	1.07
COCCSc1nnc(NC(=O)CSCc2ccccc2)s1	2.0%	4.0	1.01	i	0.0	0.99
Fc1ccc(-c2cc3nc(-c4ccccc4)cc(N4CCOCC4)n3n2)cc1	8.0%	0.0	2.11*	nt	16.0	1.05
COC(=O)CNC(=O)COC(=O)c1cc(Cl)cc(Cl)c1N	1.0%	2.0	3.37*	nt	6.0	1.03
COC(=O)c1ccc(C(=O)OC)c(NC(=O)CCc2ccc(C)o2)c1	6.0%	7.0	1.41	i	1.0	1.02
CCOc1ccc2[nH]c(=O)c(C(c3nnnn3C3CCCCC3)N3CCN(C)CC3)cc2c1 (stereo not given)	12.0%	6.0	4.44*	nt	18.0	1.03
COCC(=O)Nc1nc2n(n1)C(c1ccccc1)CC(c1ccc(OC)cc1)N2 (stereo not given)	8.0%	8.0	2.7*	i	3.0	1.05
CCOC(=O)C(C)Sc1nc(-c2cccs2)ccc1C#N (stereo not given)	3.0%	5.0	2.19*	nt	0.0	1.12
COC(=O)c1[nH]c2ccc(C)cc2c1NC(=O)CCN1CCN(C2CCCCC2)CC1	6.0%	3.0	2.94*	i	2.0	1.09
CCOC(=O)c1c(C)n(OCc2ccccc2)c2ccc3nonc3c12	6.0%	2.0	2.2*	nt	10.0	1.04
CCOC(=O)C1CCN(C(=O)c2cnn3c(C)cc(C)nc23)CC1	15.0%	0.0	3.45*	i	20.0	0.96
Cc1[nH]c2ccccc2c1SCC(=O)N1CCOCC1	7.0%	11.0	1.05	i	11.0	1.01
COc1ccc(CN(C)CCc2ccccn2)c(OC)c1OC	24.0%	68.0*	1.09	i	4.0	1.04
Cc1ccc2nc(Nc3nc(=O)c4ccccc4n3C)nc(C)c2c1	5.0%	10.0	1.19	i	4.0	1.03
COC(=O)c1cc(=O)n2c(-c3ccc(OC)cc3)csc2n1	1.0%	1.0	1.06	i	11.0	0.99
CCOC(=O)CSc1nc(N)c(C#N)c(CC(C)C)c1C#N	2.0%	5.0	1.23	i	0.0	1.07
Cc1ccc(OCC(=O)N2CCN(C(=O)CCC3CCCC3)CC2)cc1	10.0%	6.0	1	i	9.0	0.99
CCc1c(C)c2ccc(OCC(=O)N(C)C)c(C)c2oc1=O	10.0%	13.0	3.54*	nt	6.0	1.08
O=C(c1cccs1)c1cn(CC(=O)N2CCc3ccccc3C2)c2ccccc12	4.0%	6.0	1.03	i	0.0	1.03
